Assay [1] concerns the target Lysosomal acid glucosylceramidase (Homo sapiens) (UniProt P04062). The experiment in a line: Glucocerebrosidase-p2 (AID 348; in the data active = potency below about 10 µM; note: potency is the fitted concentration of half-maximal effect). The conditions noted are these: purified GBA, blue fluorogenic substrate, 40 min. An outline of the steps: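 Compounds titrated from 0.6 nM upwards against 0.2 nM enzyme in pH 5.9 citric acid/KH2PO4, taurocholate, tween-20; blue fluorogenic substrate 80 uM, 40 min room temperature, stopped and read Ex 365/Em 440 for AC50.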

The nature of assay [2]: AP1 Signaling Pathway (AID 357; active = well fitted curve in either direction with a large enough effect, not every such curve was filed as active;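 note: ME-180 reporter cells stimulated with EGF at its EC50 level; % is set by controls: 0 for no effect and ±100 for the full control effect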). The conditions noted are these: ME-180 AP-1-bla reporter, EGF-induced, beta-lactamase ratio, 5 h; at 7.69 µM (top of the series) unless noted. An outline of the steps:
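Titration-series screen for positive or negative modulators of EC50 EGF-induced signaling in ME-180 cells carrying an AP-1-driven beta-lactamase reporter. After 5 hours at 37 degrees Celsius, CCF4 460nm/530nm emission ratio gave %Activity; AC50 values derived.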

A short description of assay [3]: NFAT Signaling Pathway (AID 444; active = well fitted curve in either direction with a large enough effect, not every such curve was filed as active;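 note: carbachol stimulus at about its EC50 of 1 µM final; % is set by controls: 0 for no effect and ±100 for the full control effect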). As to conditions: Jurkat NFAT-bla M1, carbachol, beta-lactamase ratio, 5 h; at 7.69 µM (top of the series) unless noted. An outline of the steps: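 Jurkat cells with NFAT-driven β-lactamase reporter and co-expressed M1 receptor, stimulated with carbachol (final 1 uM, ~EC50), compound titration, 5 h at 37 °C. CCF4 loaded 1 h at RT; 460/530 nm ratio gave %activity and AC50.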

A short description of assay [4]: Stat Signaling Pathway (AID 446; active = well fitted curve in either direction with a large enough effect, not every such curve was filed as active;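 note: ME-180 cervical cancer cells given 40 pM IL-6 alongside compound; SIE-controlled beta-lactamase reporter measured as 460/530 nm FRET emission ratio; % is set by controls: 0 for no effect and ±100 for the full control effect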). The conditions noted are these: ME-180 (cervical carcinoma) SIE beta-lactamase reporter, IL-6 stimulated, 5 h; at 7.69 µM (top of the series) unless noted. The procedure, abridged: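 IL-6/STAT signaling read in ME-180 cells via an SIE beta-lactamase reporter. Stimulus was 40 pM IL-6 (its AC50) for 5 hrs, so both activation and inhibition register.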

Assay [5] has as its target Glucocorticoid receptor (Homo sapiens) (UniProt P04150). The experiment in a line: GR-GFP Redistribution (AID 450;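 active = compounds whose dose series gives a full or clear partial fitted curve of increased nuclear translocation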; note: potency is the fitted concentration of half-maximal effect). As to conditions: U2OS GR-GFP nuclear translocation, laser cytometry, 2 h.
Assay [6] shares this target. Kind of assay: GR-EFC Redistribution (AID 451; calls by dose curve; note: potency is the fitted concentration of half-maximal effect). As to conditions: CHO-K1 GR-EFC translocation, beta-gal luminescence, 2 h. The procedure, abridged:
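CHO-K1 cells expressing nuclear EA and GR-ED fragments of b-gal; compounds titrated up to 46 uM final, 2 h at 37 C. GR nuclear translocation read as complemented b-gal luminescence after 1 h RT detection.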

The target in assay [7] is Mitogen-activated protein kinase 10 (Mus musculus) (UniProt Q61831). Kind of assay: JNK3 AlphaScreen Assay (AID 530; active = well fitted curve in either direction with a large enough effect, not every such curve was filed as active;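 note: kinase came from lysate of stimulated human HepG2 cells; signal reports phosphorylation of biotinylated GST-cJun 1-79 at Ser73 with 10 µM ATP; % is set by controls: 0 for no effect and ±100 for the full control effect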). The conditions noted are these: JNK3 lysate, c-Jun phosphorylation; series mostly up to 57.1 µM. The procedure, abridged: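 Pre-activated (IL-1β/TNFα) JNK3 in HepG2 lysates phosphorylates biotin-GST-cJun(1-79), 10 uM ATP; anti-phospho-cJun(Ser73) AlphaScreen read at room temperature, pH 7.6 Tris buffer. Compounds pre-incubated 15 min as titrations.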
On the technique in general: Bead proximity is the source of the signal in Alpha formats.

Assay [8] concerns the target Dual specificity protein kinase CLK4 (Homo sapiens) (UniProt Q9HAZ1). The experiment in a line: qHTS Assay for Inhibitors of CDC-like Kinase 4 (Kinase-Glo Assay) (AID 1770). Note: nearly all actives have a fitted effect of over 65% in size. Note: potency is the fitted concentration of half-maximal effect. The conditions noted are these: recombinant Clk4, Kinase-Glo ATP depletion luminescence; series mostly up to 66.7 µM. The procedure, abridged:
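Clk4 25 nM, RS peptide 100 uM, ATP 1 uM, pH 7.5 Tris, 10 mM MgCl2, 2.5 mM DTT; 4.5 h RT; ATP depletion read by Kinase-Glo luminescence.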
In general terms: qHTS replaces the single test concentration by a dilution series.

Assay [9] shares this target. Kind of assay: qHTS Assay for Inhibitors of CDC-like Kinase 4 (ADP-Glo Assay) (AID 1771). Note: nearly all actives have a fitted effect of over 70% in size. Note: potency is the fitted concentration of half-maximal effect. As to conditions: recombinant CLK4, ADP-Glo luminescence; series mostly up to 80 µM. The procedure, abridged: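 25 nM Clk4 with 100 uM RS repeat peptide and 1 uM ATP (final) in buffer with 2 mM MgCl2, 0.5 mM EGTA, 2.5 mM DTT, 0.01% Triton X-100; 1 h at room temperature; ADP-Glo luminescence for ADP formed.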

Assay [10] shares this target. Kind of assay: qHTS Assay for Inhibitors of CDC-like Kinase 4 (ADP-FP Assay) (AID 1795). Note: nearly all actives have a fitted effect of over 60% in size. Note: potency is the fitted concentration of half-maximal effect. As to conditions: Transcreener ADP fluorescence polarization; series mostly up to 50 µM. The procedure, abridged: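 Kinase activity was followed as ADP output, converted from fluorescence polarization with a calibration curve. Reactions ran one hour at low ATP (1 uM) with RS peptide substrate.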

For assay [11], the target named is Ubiquitin carboxyl-terminal hydrolase 1 (Homo sapiens) (UniProt O94782). The experiment in a line: Inhibitors of USP1/UAF1: Pilot qHTS (AID 504865).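 Note: rhodamine fluorescence freed from ubiquitin-rhodamine substrate followed over time; top concentration of the series differs between compounds; % is set by controls: 0 for no effect and ±100 for the full control effect; nearly all actives have a fitted effect of over 35% in size.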 As to conditions: purified USP1/UAF1, Ub-rhodamine cleavage fluorescence; series mostly up to 54.9 µM. An outline of the steps:
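Enzyme-free wells gave the negative control, while test wells held 1nM USP1/UAF1 preincubated with compound for 15 min at room temperature. Ub-Rho at 150nM final started the reaction, and fluorescence at 480/540 nm was recorded kinetically.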

A short description of assay [12]: Primary qHTS for small molecule stabilizers of the endoplasmic reticulum resident proteome: Secreted ER Calcium Modulated Protein (SERCaMP) assay (AID 1508630). Note: % is set by controls: 0 for no effect and ±100 for the full control effect. The conditions noted are these: SH-SY5Y GLuc-SERCaMP (Gaussia luciferase released on ER calcium loss) secretion, thapsigargin, luminescence; series mostly up to 38.4 µM. The procedure, abridged:
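GLuc-SERCaMP-expressing SH-SY5Y cells, pretreated 16 h with compound, are challenged with thapsigargin to empty ER calcium stores; after 4 h, coelenterazine is added directly to the medium and luminescence is imaged.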

For assay [13], the target named is 3',5'-cyclic-AMP phosphodiesterase 4B (Homo sapiens) (UniProt Q07343). Kind of assay: qHTS Assay for Inhibitors of PDE-IV (AID 607; active = well fitted activation curve with a large enough effect in the main read-out, with a control signal flat, not every such curve was filed as active; note: % of control where 0% means no effect). As to conditions: HEK293 ACTOne CNG channel cells, membrane potential fluorescence; series mostly up to 22.9 µM. An outline of the steps: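 Live HEK293 cells with a modified cyclic nucleotide-gated (CNG) channel report intracellular cAMP via membrane-potential dye fluorescence (ex 535/em 590 nm). Endogenous PDE-IV was targeted. Compounds were tested at up to 22.9 uM final; RO 20-1724 100 uM served as control.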

Assay [14] deals with Cytochrome P450 1A2 (Homo sapiens) (UniProt P05177). Kind of assay: p450-cyp1a2 (AID 410; calls by dose curve; note: potency is the fitted concentration of half-maximal effect). The conditions noted are these: recombinant CYP1A2, luciferin-ME demethylation, luminescence; series mostly up to 57 µM. The procedure, abridged:
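20nM CYP1A2 with 100uM Luciferin-ME (at Km) in 100mM KPO4; compound preincubated 10 min, NADPH regeneration added, 60 min at room temperature. Luciferin quantified by luminescence after detection reagent; normalized to 57 uM furafylline.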

Assay [15] concerns the target Cytochrome P450 3A4 (Homo sapiens) (UniProt P08684). The experiment in a line: qHTS Assay for Activators of Cytochrome P450 3A4 (AID 885). Note: nearly all actives have a fitted effect of over 65% in size. The conditions noted are these: recombinant CYP3A4, Luciferin-PPXE luminescence, 60 min; series mostly up to 57.1 µM. An outline of the steps:
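Quantitative HTS format: compounds preincubated with 20nM human CYP3A4 and Luciferin-PPXE substrate at KM, reaction started by NADPH regeneration, stopped after 60 min, luciferase luminescence read 20 min later.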

Unmarked numbers belong to inactive results. Records with an inconclusive call do not appear. The source made the active and inactive calls. Unless noted, calls come from the whole dose curve; as a rule, active = well fitted curve in the direction sought with a large enough effect; inconclusive = small, poorly fitted or top-dose-only effect, or another doubt; inactive = no such curve, though single readings can be large; an effect the other way counts as inactive or inconclusive.

Dual specificity protein kinase CLK4 (Homo sapiens), sequence (Q9HAZ1 whole entry, looked up): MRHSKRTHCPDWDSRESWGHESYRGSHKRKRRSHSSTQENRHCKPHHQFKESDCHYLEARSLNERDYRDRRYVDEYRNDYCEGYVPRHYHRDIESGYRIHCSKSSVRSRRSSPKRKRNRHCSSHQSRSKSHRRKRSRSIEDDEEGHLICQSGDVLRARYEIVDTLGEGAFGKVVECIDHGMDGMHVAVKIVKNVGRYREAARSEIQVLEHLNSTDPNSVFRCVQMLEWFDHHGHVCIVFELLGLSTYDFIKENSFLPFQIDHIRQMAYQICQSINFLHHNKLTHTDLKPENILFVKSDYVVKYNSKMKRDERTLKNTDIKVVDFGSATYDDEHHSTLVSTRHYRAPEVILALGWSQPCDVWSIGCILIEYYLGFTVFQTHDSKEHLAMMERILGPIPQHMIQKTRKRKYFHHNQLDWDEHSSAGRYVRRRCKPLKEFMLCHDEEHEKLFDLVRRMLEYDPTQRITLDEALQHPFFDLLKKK
Glucocorticoid receptor (Homo sapiens), sequence (P04150 whole entry, looked up): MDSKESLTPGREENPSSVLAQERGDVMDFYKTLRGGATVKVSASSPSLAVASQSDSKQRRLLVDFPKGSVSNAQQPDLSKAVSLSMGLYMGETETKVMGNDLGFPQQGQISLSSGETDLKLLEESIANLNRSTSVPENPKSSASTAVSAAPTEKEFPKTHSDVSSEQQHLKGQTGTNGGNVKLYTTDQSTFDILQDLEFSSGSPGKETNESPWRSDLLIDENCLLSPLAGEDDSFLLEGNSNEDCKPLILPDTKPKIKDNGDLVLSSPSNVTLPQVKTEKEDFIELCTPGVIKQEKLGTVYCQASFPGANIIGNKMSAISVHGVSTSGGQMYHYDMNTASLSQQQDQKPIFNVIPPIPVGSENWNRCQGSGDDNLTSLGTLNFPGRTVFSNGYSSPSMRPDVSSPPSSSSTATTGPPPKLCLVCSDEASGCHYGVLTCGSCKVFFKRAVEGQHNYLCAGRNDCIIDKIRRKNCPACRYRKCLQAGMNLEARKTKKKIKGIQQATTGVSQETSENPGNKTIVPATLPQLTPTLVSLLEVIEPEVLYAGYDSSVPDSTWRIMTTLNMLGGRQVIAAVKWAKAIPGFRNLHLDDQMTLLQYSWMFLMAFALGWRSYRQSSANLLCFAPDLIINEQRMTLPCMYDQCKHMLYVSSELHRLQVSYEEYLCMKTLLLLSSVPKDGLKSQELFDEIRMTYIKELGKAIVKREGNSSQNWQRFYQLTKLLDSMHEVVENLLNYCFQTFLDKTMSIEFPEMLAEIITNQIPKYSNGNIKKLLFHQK
Lysosomal acid glucosylceramidase (Homo sapiens), sequence (P04062 whole entry, looked up): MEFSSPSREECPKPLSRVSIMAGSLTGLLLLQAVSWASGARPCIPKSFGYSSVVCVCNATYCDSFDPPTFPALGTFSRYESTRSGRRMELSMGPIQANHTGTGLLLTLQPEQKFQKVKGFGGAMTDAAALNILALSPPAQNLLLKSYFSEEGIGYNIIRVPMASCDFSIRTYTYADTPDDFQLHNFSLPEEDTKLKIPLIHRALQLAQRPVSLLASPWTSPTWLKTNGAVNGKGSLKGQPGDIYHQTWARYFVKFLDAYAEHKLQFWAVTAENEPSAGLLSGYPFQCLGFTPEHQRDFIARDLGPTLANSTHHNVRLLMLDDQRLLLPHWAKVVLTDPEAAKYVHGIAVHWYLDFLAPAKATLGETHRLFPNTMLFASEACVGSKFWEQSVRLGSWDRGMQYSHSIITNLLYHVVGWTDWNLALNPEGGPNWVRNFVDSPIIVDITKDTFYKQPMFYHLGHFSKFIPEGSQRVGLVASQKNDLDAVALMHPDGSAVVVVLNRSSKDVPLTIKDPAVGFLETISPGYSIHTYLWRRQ
Ubiquitin carboxyl-terminal hydrolase 1 (Homo sapiens), sequence (O94782 whole entry, looked up): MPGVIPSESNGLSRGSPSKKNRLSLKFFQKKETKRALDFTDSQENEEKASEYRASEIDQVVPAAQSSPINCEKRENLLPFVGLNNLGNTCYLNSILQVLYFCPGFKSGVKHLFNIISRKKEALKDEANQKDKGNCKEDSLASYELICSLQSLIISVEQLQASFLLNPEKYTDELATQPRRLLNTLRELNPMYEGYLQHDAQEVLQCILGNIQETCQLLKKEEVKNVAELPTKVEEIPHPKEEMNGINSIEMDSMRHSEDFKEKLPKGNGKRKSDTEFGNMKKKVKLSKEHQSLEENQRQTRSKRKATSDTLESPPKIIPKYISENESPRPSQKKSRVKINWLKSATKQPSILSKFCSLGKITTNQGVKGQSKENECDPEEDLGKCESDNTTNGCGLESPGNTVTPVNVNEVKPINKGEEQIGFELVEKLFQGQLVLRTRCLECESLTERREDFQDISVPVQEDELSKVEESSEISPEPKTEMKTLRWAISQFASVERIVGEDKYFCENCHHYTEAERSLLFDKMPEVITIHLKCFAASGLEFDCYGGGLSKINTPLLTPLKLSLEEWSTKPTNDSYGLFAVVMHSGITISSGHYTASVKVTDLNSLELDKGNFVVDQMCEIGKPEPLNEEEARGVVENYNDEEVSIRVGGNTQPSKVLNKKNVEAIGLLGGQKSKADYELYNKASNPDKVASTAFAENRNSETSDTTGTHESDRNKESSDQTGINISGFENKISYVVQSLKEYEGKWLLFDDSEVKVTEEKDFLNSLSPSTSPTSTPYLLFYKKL
3',5'-cyclic-AMP phosphodiesterase 4B (Homo sapiens), sequence (Q07343 whole entry, looked up): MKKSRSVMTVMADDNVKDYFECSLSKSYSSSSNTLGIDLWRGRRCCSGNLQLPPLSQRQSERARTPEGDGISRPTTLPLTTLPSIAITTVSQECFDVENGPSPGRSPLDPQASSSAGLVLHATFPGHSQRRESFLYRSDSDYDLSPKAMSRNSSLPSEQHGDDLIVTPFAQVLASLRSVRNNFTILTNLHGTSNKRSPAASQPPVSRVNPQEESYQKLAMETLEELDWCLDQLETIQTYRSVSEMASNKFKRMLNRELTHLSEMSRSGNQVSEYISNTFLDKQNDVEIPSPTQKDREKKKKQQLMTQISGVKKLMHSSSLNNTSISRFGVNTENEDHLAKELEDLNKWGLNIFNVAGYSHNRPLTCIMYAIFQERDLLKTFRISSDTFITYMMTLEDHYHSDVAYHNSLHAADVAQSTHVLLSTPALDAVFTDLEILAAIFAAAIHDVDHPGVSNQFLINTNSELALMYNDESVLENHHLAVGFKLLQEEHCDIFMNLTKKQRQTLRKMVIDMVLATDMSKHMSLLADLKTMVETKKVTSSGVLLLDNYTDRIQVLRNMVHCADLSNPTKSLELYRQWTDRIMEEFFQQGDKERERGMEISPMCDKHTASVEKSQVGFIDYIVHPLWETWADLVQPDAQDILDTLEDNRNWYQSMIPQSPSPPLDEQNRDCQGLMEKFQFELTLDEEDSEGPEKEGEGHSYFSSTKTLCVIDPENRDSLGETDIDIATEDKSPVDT
Cytochrome P450 1A2 (Homo sapiens), sequence (P05177 whole entry, looked up): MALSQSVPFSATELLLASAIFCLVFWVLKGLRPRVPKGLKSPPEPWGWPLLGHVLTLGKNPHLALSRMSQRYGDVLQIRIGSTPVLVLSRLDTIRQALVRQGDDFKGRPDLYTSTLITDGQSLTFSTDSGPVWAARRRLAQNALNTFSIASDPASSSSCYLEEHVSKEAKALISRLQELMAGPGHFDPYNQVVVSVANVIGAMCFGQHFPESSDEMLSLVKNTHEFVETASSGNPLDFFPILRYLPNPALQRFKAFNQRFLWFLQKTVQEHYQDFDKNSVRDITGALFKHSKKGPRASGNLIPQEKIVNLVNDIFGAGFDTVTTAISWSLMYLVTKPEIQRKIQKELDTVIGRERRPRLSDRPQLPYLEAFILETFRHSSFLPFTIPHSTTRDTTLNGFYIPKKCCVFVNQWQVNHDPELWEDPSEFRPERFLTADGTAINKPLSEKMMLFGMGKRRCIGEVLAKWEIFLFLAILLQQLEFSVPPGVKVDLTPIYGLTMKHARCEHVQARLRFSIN
Cytochrome P450 3A4 (Homo sapiens), sequence (P08684 whole entry, looked up): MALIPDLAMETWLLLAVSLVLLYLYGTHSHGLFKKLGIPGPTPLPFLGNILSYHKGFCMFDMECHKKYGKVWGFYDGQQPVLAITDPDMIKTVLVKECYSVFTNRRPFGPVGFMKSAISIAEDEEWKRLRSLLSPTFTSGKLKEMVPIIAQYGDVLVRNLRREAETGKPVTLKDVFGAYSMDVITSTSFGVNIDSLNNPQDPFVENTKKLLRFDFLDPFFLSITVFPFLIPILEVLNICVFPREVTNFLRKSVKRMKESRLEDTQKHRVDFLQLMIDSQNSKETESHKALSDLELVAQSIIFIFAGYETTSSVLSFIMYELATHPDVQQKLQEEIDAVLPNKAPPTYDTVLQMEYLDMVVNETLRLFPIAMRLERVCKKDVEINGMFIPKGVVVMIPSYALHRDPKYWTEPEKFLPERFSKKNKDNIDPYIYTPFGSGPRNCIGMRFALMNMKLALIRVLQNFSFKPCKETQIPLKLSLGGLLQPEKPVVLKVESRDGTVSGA

Take `COc1ccc(-c2nc3cncnc3n(-c3ccccc3)c2=O)cc1`: the Potency in [1] is more than 11.4 µM; in [5], more than 9.22 µM; in assay [6], more than 46 µM. Moreover, the activity change, negative = inhibition in assay [2] is -9.87%; in assay [3] it was -10.5%. Moreover, the activity, negative = inhibition in [4] was -2.81%. The Potency result in assay [7], in [8], in assay [9], in assay [10] and in assay [11] was “inactive” in each case. Also, in assay [12], the result was inactive.
In the case of `Cc1nc2cncnc2n(Cc2ccccc2Cl)c1=O`, the values for the Potency in [1], in assay [5] and in assay [6] were more than 11.4 µM, more than 9.22 µM and more than 46 µM, respectively. Moreover, the activity change, negative = inhibition in assay [2] was -18%; in assay [3], -1.6%. Moreover, the activity, negative = inhibition in assay [4] was -18.9%. Also, the Potency result in [7], in [8], in assay [9], in assay [10] and in [11] was “inactive” in each case. In addition, the result in assay [12] was inactive.
For the compound `Cn1c(=O)c(-c2ccc(F)cc2)nc2cnc(Nc3ccccc3)nc21`, the Potency in assay [1] is more than 11.4 µM; in [5] it was more than 9.22 µM; in assay [6], more than 46 µM. For the same compound, the activity change, negative = inhibition in assay [2] is 4.86%; in [3], -9.42%. Besides, in assay [4], the activity, negative = inhibition is -5.13%. Further, the Potency entry in assay [7], in assay [8], in assay [9], in [10] and in assay [11] was “inactive” in each case. The result in assay [12] was inactive.
Regarding `COc1ccc(Oc2ncc3ncc(=O)n(-c4ccc(OC)cc4)c3n2)cc1`, the Potency in assay [1] is more than 11.4 µM; in [5], more than 9.22 µM; in [6], more than 46 µM; in assay [8], 2.82 µM (active); in [9] it was 2 µM (active); in assay [10], 4.47 µM (active). Moreover, the activity change, negative = inhibition in [2] was -24.9%; in assay [3], -12.3%. The activity, negative = inhibition in assay [4] is -13.9%. The Potency entry in assay [7], in assay [13] and in [11] was “inactive” in each case. In assay [12], the outcome was inactive.
Consider `COc1ncc2nc(-c3ccc(Cl)cc3)c(=O)n(Cc3cccs3)c2n1`, for which the values for the Potency in assay [1], in assay [5] and in assay [6] were more than 11.4 µM, more than 9.22 µM and more than 46 µM, respectively. Also, the activity change, negative = inhibition is -16.7% in assay [2] and 2.52% in assay [3]. Moreover, the activity, negative = inhibition in assay [4] is -18.3%. Also, the Potency entry in assay [7], in assay [13], in assay [8], in [9], in assay [10] and in [11] was “inactive” each time. In assay [12], the outcome was inactive.
In the case of `COc1ncc2nc(-c3ccc(Cl)cc3)c(=O)n(CCC#N)c2n1`, the Potency in [1] was more than 11.4 µM; in assay [5] it was more than 9.22 µM; in assay [6], more than 46 µM. Also, the activity change, negative = inhibition in [2] is -9.68%; in assay [3] it was 3.96%. In assay [4], the activity, negative = inhibition was -4.68%. The Potency entry in assay [7], in assay [13], in assay [8], in assay [9], in assay [10] and in assay [11] was “inactive” in each case. The outcome in assay [12] was inactive.
In the case of `COc1ccc(-c2nc3cnc(N(C)C)nc3n(Cc3cccs3)c2=O)cc1`, the Potency in assay [1] is more than 11.4 µM; in assay [14], 1.58 µM (active); in [5], more than 9.22 µM; in [6], more than 46 µM. The activity change, negative = inhibition in [2] was 17.1%. Further, the Potency result in assay [15], in assay [8], in [9], in assay [10] and in assay [11] was “inactive” in each case. Besides, the outcome in [12] was inactive.

The values above are taken from PubChem BioAssay (NCATS).
